Pf Dd2 growth: qHTS Primary assay for Inhibitors of Plasmodium falciparum Dd2 growth in vitro; P. falciparum Dd2 growth, SYBR Green, 72 h; Potency, µM (doses to about 28.9 µM), for inactives: at the top dose activity, negative = inhibition, most hits filed as inhibitors; 120,000 compounds, 4.3% hits; AID 1347417, 2020; active means well fitted inhibition curve with a large enough effect;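 further: plate controls were DMSO vehicle for no effect and reference drug for full effect; nearly all actives have a fitted effect of over 65% in size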
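Infected erythrocytes (Dd2, 0.3% parasitemia, 2.5% hematocrit final) are added to compound in RPMI-1640/Albumax II medium, grown 72 h at 37C in low oxygen, then lysed with saponin/Triton-X containing SYBR Green and read by fluorescence.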
* = called active by the depositor; i = inactive; [ ] = another dose, or the depositor's remark. This is one part of a sample in which hits are shown more often than they occur. Potency means the concentration at half of the fitted maximal effect.

SMILES	Pf Dd2 growth
C[C@@H](NCC1CCCC1)c1onc(-c2cccnc2)c1C(=O)O	18.7%[44.1 µM]
O=C(O)C1CC2(CCN(C(=O)Cc3ccc4c(c3)OCO4)CC2)CN1 (stereo not drawn)	-9.7%
O=C(Cc1ccccc1)Nc1sc2c(c1C(=O)Nc1ccccc1Cl)CCCC2	12.6%
COCCN1C(=O)CC[C@]2(C(=O)NCc3cccc(Cl)c3)CCCC[C@@H]12	-2.7%
COCCNC(=O)C(C)[C@@H]1CC[C@@]2(C)CC[C@H](N[S+](C)(=O)[O-])[C@@H](C)[C@@H]2[C@H]1O (stereo partly drawn)	-2.8%[44.1 µM]
CN1CCC(NC(=O)CCC[C@@H]2[C@H]3CCCN4CCC[C@@H](CN2C)[C@@H]34)CC1	-24.3%
CN1C[C@H](O)C[C@H]1c1nc(-c2ccc3c(c2)OCO3)no1	-4.9%[44.1 µM]
Cc1cc(-c2ccc(C)c(S(=O)(=O)NC3CCCCC3)c2)on1	i
O=C(c1ccoc1)N1CCCC(CN2CCCC2)CC1 (stereo not drawn)	-20.3%
Cc1noc2c(NC3CCC(O)CC3)cc(-c3ccc(Cl)cc3)nc12 (stereo not drawn)	i
COc1ccccc1C(=O)Nc1cccc(-c2nnc3n2CCCC3)c1	4.47µM*
CCCCC(=O)NC1CCN(c2cn[nH]c(=O)c2)CC1	2.82µM*
Cc1ccc(S(=O)(=O)N2CCC(n3cnnc3C(C)C)CC2)cc1C	-26.9%
COc1ccc(OCC(=O)NC2CCN(c3cc(-c4ccccc4)[nH]n3)CC2)cc1	i
COc1cccc(Nc2cc3c(cn2)CN(Cc2cccnc2)CCN3)c1	-15.3%[44.1 µM]
COC(=O)[C@@H]1Cc2c([nH]c3ccccc23)[C@H]2C[C@H](N3CCCCC3)C[C@@H](c3ccccc3F)N21	1.41µM*
Cc1ccc(C2Cn3nnc(C(=O)N4CCC(C(=O)NCc5ccccc5)CC4)c3CO2)cc1 (stereo not drawn)	-20.6%
COc1ccc2[nH]cc(CCNC(=O)C3CCCN(C(C)=O)C3)c2c1 (stereo not drawn)	-8.5%
COCCNC(=O)[C@H]1C[C@H](Oc2ccccc2)CN1C(=O)C(C)C	15.4%
C=CCN(C)C(=O)C[C@@H]1c2nc(NC(=O)COC)sc2C[C@@H]2[C@](C)(CO)[C@H](O)CC[C@]21C	-7.8%
CC(=O)N1CCc2c(sc3c2c(=O)n(-c2ccc(F)cc2)c(=O)n3Cc2cc(C)ccc2C)C1	-0.8%
COc1ccc(NC(=O)NCc2c(-n3cccc3)sc3c2CCCC3)c(OC)c1	9.4%
COCCn1cc(CN2CCc3ccccc3C2)ccc1=O	i
COc1ccc(-c2cn(C[C@H]3C[C@@H]4CCN3C[C@@H]4C(=O)N3CCOCC3)nn2)cc1	-5.4%[44.1 µM]
O=C(NCCc1ccncc1)C1CN(S(=O)(=O)c2ccccc2)CC12CCOCC2 (stereo not drawn)	2.5%
SMILES	Pf Dd2 growth
OCCc1ccc(Nc2cnc3ccc(-c4cccc(CO)c4)nn23)cc1	i
Cc1ccc(C(=O)N2C(C(=O)NC(C)C)COC23CCN(C(=O)c2cccc([N+](=O)[O-])c2)CC3)cc1 (stereo not drawn)	i
CN1CCN(CCCNC(=O)c2c(OCC3CC3)cc(=O)n3c2CCCCC3)CC1	52.9%
CCOc1ccccc1CNC(=O)[C@H]1CCC[C@H]1NC(=O)c1ccc(OC)cc1	11.2µM*
Cc1ccc(C)c(CN2C(=O)c3ccccc3Sc3ccc(C(=O)NCc4ccc5c(c4)OCO5)cc32)c1	8.91µM*
O=C(Nc1ccc([C@H]2OCC(=O)N(CC3CCCCC3)[C@@H]2CO)cc1)c1ccccn1	11.2µM*
c1ccc(-c2ccc3ncc(Nc4ccc(N5CCOCC5)cc4)n3n2)cc1	-17.5%[44.1 µM]
COCCNC(=O)C[C@@H]1c2nc(NC(=O)c3ccco3)sc2C[C@@H]2[C@](C)(CO)[C@H](O)CC[C@]21C	i
Cc1ccccc1C(=O)NC1CCCN(c2cc(-c3ccccc3)[nH]n2)C1 (stereo not drawn)	i
CN(C)CCNc1cc(-c2ccc3ccccc3n2)c2cc[nH]c2n1	12.6µM*
CCc1nnc(SCC(=O)Nc2ccc(OC)c(OC)c2)c2cc3occc3n12	0.8%
CCn1ncc(NC(=O)Cn2ncc3cc(-c4cccc(C#N)c4)ccc32)n1	-16.2%
CCOC(=O)c1nc(Nc2ccc(Cl)cc2)c2c(C)noc2n1	16.7%
O=C(c1ccsc1)N1CCN(c2cc(-c3cccs3)[nH]n2)CC1	i
O=C(c1cc(-c2cccc(C(F)(F)F)c2)c2nncn2n1)N1CCOCC1	15.3%
O=C1Nc2ccccc2C12CN(S(=O)(=O)c1cccs1)C2	-6.0%
Cc1cccc(NC(=O)Cn2nnc(C(=O)NCc3ccco3)c2N)c1	24.7%
COC(=O)C1CCN(CC(O)COc2cccc(CN3CC=C(C)CC3)c2)CC1 (stereo not drawn)	-5.5%
O=[S+]([O-])(c1ccccc1)N1CC2(CCCN2Cc2cccnc2)Cc2ccccc21 (stereo not drawn)	11.2µM*
COc1ccc(-c2cc(N3CCCN(C(=O)Cc4ccccc4Cl)CC3)n[nH]2)cc1	-5.8%
Cn1nccc1C(=O)N1CCCC(c2nc(-c3ccccc3)no2)CCNC(=O)CC1 (stereo not drawn)	i
CCN1CCCC(c2nc3ccc(C)cc3c(=O)[nH]2)C1 (stereo not drawn)	-17.1%[44.1 µM]
O=C(Cn1ccn2nc3c(c2c1=O)CCCC3)NCCc1ccccc1	i
COc1ccc(NC(=O)Cn2nc(C(F)(F)F)c3c2CCCC3)cc1OC	-6.9%
CC1CCc2c(sc(NC(=O)C3c4ccccc4Oc4ccccc43)c2C(=O)OC(C)C)C1 (stereo not drawn)	-0.4%
SMILES	Pf Dd2 growth
CCc1noc([C@@H]2CC(F)(F)CN2C(=O)c2ccc(OC)nc2)n1	35.1%
O=C(c1ccc(=O)[nH]c1)N1C[C@@H](CO)[C@H](c2ccccn2)C1	10.5%
Cc1ccc(S(=O)(=O)c2nc(S(=O)(=O)c3ccc(C)cc3)c(NC(C)C)s2)cc1	-10.6%
CCOC(=O)c1ccc(Nc2nc3nonc3nc2Nc2cccc(C)c2C)cc1	1.12µM*
O=C(Cc1c[nH]c2ncc(-c3ccc(F)c(Cl)c3)cc12)NCc1cccnc1	4.47µM*
c1cncc(C2=NOC3(CCN(CC4CCCCC4)CC3)C2)c1	22.0%
CC(=O)Nc1cccc(-c2cnc3n[nH]c(-c4ccc5c(c4)OCO5)c3n2)c1	2.51µM*
CC1(C(=O)Nc2ccccc2)CN(Cc2ccccc2)Cc2ccc(N3CCOCC3)nc21 (stereo not drawn)	i
COc1ccccc1C1C=C(c2ccc(F)cc2)Nc2nc(-c3ccc(Cl)cc3)nn21 (stereo not drawn)	11.2µM*
COc1ccc(C(=O)N2CCOCC3(CN(Cc4cc(F)cc(F)c4)C3)C2)c(OC)n1	i
CCOC(=O)c1cccc(Nc2c3c(nc4ccccc24)CCC3)c1	10µM*
O=c1cc(-c2ccccc2)c2ccc3c(c2o1)CN(Cc1ccccc1)CO3	1µM*
Cc1ccc(NC(=O)c2cnn3c2NC(c2ccccc2)=CC3c2ccccc2)cc1 (stereo not drawn)	i
CN1C(=O)CC(C(=O)O)C12CCN(Cc1cnn(-c3ccc(F)cc3)c1)CC2 (stereo not drawn)	-3.3%
O=C1NCc2ccccc2CC12CCN(Cc1ccc(Cl)s1)C2 (stereo not drawn)	-7.0%
O=C(CCn1cnc2ccccc21)N1CCn2nc(Cc3ccccc3)cc2C1	-15.2%
COC(=O)[C@H](Cc1ccc(OC)cc1)NC(=O)[C@H]1CN(S(=O)(=O)c2ccccc2)CCN1C(=O)NC1CCCCC1	11.2µM*
CC(C)(C)C(=O)N1CCC2(CCCN(Cc3cccc(F)c3F)C2=O)C1 (stereo not drawn)	2.9%
CC(C)c1nnc(C2CN(C(=O)C3CCCCC3)CC23CCOCC3)o1 (stereo not drawn)	-11.9%
CC(C)NC(=O)c1cc(-c2ccc(S(C)(=O)=O)cc2)c2cnn(C)c2n1	3.16µM*
OCc1cc2n(n1)CCCN(Cc1cccc(OCc3ccccn3)c1)C2	6.5%
Cc1ncc2c(c1CNC(=O)Cn1cnc3ccccc3c1=O)CCNC2	-5.2%
c1ccc(-c2[nH]ncc2CN2CCCC(N3CCN(c4ccccc4)CC3)C2)cc1 (stereo not drawn)	-2.9%
